TrxR1 inh = qHTS Assay for Inhibitors of Mammalian Selenoprotein Thioredoxin Reductase 1 (TrxR1): qHTS; Thioredoxin reductase 1, cytoplasmic (Rattus norvegicus), O89049; 390,000 tested, 1% active; recombinant rTrxR1, NADPH fluorescence consumption, selenite substrate; Potency, µM (doses to about 114 µM), actives largely listed as inhibitors; further: nearly all actives have a fitted effect of over 65% in size
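Rat TrxR1 (90 nM in the dispensed reagent) was pre-reduced with 400 uM NADPH for 5 min at room temperature, then incubated with compound for 15 min. After 400 uM selenite was added, NADPH fluorescence (Ex 340/Em 450 nm) was followed for 8 min.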
Nrf2 inh = Nrf2 qHTS screen for inhibitors | A549 ARE-Fluc reporter, luciferase luminescence, 18-24 h | Potency, µM (titrated, usually from 46 µM), most hits filed as inhibitors | 360,000 tested, 2.1% active; further: nearly all actives have a fitted effect of over 60% in size
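Nrf2 function is reported as luminescence of an ARE-controlled luciferase in A549 cells. Compounds were tested at several concentrations, and a CellTiter-Fluor read on the same wells flagged cytotoxicity.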
A549 viability = Nrf2 qHTS screen for inhibitors: counterscreen for cytotoxicity; AID 504648, 2011; A549 ARE-Fluc cells, CellTiter-Fluor viability, 18-24 h; 390,000 tested, 0.16% active; Potency, µM (highest dose often 46 µM), usual class: inhibitors
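A549 ARE_Fluc cells in 5% FBS OPTI-MEM were exposed to compounds in concentration-response for 18-24 h at 37 deg C. Viability was read by CellTiter-Fluor fluorescence (Ex 405/Em 525) after 30 min, before the luciferase read.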
TrxR1 substrate = qHTS Assay for Substrates of Mammalian Selenoprotein Thioredoxin Reductase 1 (TrxR1): qHTS. Thioredoxin reductase 1, cytoplasmic (Rattus norvegicus), O89049. purified TrxR1 substrate turnover, NADPH consumption readout. Potency, µM (doses to about 114 µM). 390,000 tested, 0.01% active. AID 588456, 2011; further: nearly all actives have a fitted effect of over 50% in size
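Rat TrxR1, dispensed at 90 nM, was prereduced with 400 uM NADPH (final) for 5 min at ~22 deg C, then incubated with compound 15 min before 400 uM selenite. A first-read NADPH fluorescence drop versus no-compound background flagged substrates.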
mIDH1 inhibitor = qHTS for Inhibitors of mutant isocitrate dehydrogenase 1 (IDH1): qHTS. 390,000 tested, 0.093% active. Potency, µM (highest dose often 76.6 µM), most hits filed as inhibitors. IDH1-R132H enzyme, NADPH consumption, diaphorase/resazurin fluorescence. Isocitrate dehydrogenase [NADP] cytoplasmic (Homo sapiens), O75874; further: nearly all actives have a fitted effect of over 65% in size
Target sequence (O75874 whole entry R132H, stated change not applied): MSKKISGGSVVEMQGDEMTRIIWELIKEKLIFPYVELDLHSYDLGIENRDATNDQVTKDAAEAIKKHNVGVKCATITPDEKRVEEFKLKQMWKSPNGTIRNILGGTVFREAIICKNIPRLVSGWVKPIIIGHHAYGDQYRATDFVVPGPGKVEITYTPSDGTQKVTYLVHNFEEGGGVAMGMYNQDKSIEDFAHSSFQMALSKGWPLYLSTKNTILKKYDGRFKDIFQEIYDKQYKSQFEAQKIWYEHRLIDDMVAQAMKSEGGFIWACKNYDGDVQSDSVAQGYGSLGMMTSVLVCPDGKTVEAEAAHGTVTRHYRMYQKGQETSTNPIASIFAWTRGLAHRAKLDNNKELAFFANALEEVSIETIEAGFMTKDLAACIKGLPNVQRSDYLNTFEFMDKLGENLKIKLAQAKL
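IDH1-R132H (0.5 ug/mL dispensed) in pH 7.5 Tris buffer was preincubated 30 min with compound, then given a substrate mix of 0.016 mM NADPH and 2 mM alpha-KG for 80 min at room temperature; remaining NADPH was read by diaphorase/resazurin fluorescence.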
Mito fusion yeast = qHTS Assay for Small Molecule Inhibitors of Mitochondrial Division or Activators of Mitochondrial Fusion | S. cerevisiae fusion-defective mutant growth rescue, CellTiterGlo 48 h | Potency, µM (titrated, usually from 46.1 µM), actives largely listed as activators | 320,000 tested, 0.23% active | AID 485298, 2010; further: nearly all actives have a fitted effect of over 45% in size
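Yeast fusion mutant, YPEG (non-fermentable carbon), compound, 48 h at 37C non-permissive; CellTiterGlo added, 10 min RT, luminescence read. Rescued growth = division inhibition.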
Numbers stand for hits; 0 = inactive; ? = inconclusive; - = no result given; ! = a repeat was not active; [ ] = another dose, or the depositor's remark. A selection: hits, their analogues and other compounds. The true share with any hit is near 3.1%. The call rests on the fitted dose curve; in most records, active means well fitted curve in the direction sought with a large enough effect; inconclusive means small, poorly fitted or top-dose-only effect, or another doubt; inactive means no such curve, though single readings can be large; an effect the other way counts as inactive or inconclusive.

SMILES | TrxR1 inh | Nrf2 inh | A549 viability | TrxR1 substrate | mIDH1 inhibitor | Mito fusion yeast
COc1ccc(C(C)=O)cc1CSc1nc2cc(C(=O)O)ccc2c(=O)n1Cc1ccccc1 | 28µM | 0 | 0 | 0 | 0 | 0
COc1ccc(NC(=O)c2cccc3c2C(=O)N(C2CCCCC2)C3)cc1 | 0 | ? | 0 | 0 | 0 | 0
Cc1nn(Cc2ccc(Cl)cc2)c(C)c1NC(=O)CCCn1nc(C)c([N+](=O)[O-])c1C | 0 | 21µM | ? | 0 | 0 | 0
O=C(O)c1cc(Nc2cc(Cl)c3nonc3c2[N+](=O)[O-])ccc1O | 1.8µM | 0 | ? | 0 | 0 | 0
COc1ccc(OC)c(N=c2ssnc2Cl)c1 | 0 | 0 | 0 | 0 | 0 | 0
CCCC(=O)C1=C(c2ccc(C)c(C)c2)N(C(=O)CCC)n2c(CC)nnc2S1 | 0 | - | 0 | 0 | 0 | -
COc1ccc(-c2nn(CCC#N)cc2C=C(C#N)C#N)cc1 | ? | 0 | 0 | 0 | 0 | 0
O=C(O)c1ccc2nc(-c3ccco3)c(-c3ccco3)nc2c1 | 2.24µM | 0 | 0 | 0 | 0 | 0
COc1cc(N=c2ssnc2Cl)c(OC)cc1Cl | ? | 23.1µM! | ? | 0 | 46.5µM | 0
Cc1ccc(-c2onc(C)c2C)cc1S(=O)(=O)NC1CCC(C)CC1 (centres undefined) | 0 | ? | 0 | 0 | 0 | -
CC(C)c1ccc(CN(C(=O)c2ccco2)C2CCS(=O)(=O)C2)cc1 (centres undefined) | 0 | 0 | 0 | 0 | 0 | 0
O=C(Nc1ccc(C(=O)N2CCCCC2)cc1)c1ccc(Br)cc1 | 0 | ? | 0 | 0 | 0 | 0
COC(=O)c1ccc2c(c1)C(C)(C)C(/C=C/c1ccc(O)cc1)=[N+]2C | 56.2µM | - | ? | 0 | ? | 0
Clc1cccc[n+]1CCCCCC[n+]1ccccc1Cl | 56.2µM | - | - | 0 | - | -
COCCN(CCOC)Cc1c(O)ccc2c1O/C(=C\c1ccco1)C2=O | 79µM | 0 | 0 | 0 | 0 | 0
Cc1ccc(OCc2ccc(C(=O)NCc3cccnc3)cc2)cc1C | 0 | 23.1µM | 0 | 0 | 0 | 0
CCn1c(COc2c(C)cccc2C)nnc1SCC(=O)N1CCN(c2ccccc2)CC1 | 0 | 18µM | ? | 0[2.29 µM] | 0 | 0
Fc1cccc(-n2ncc3c2ncn2nc(COc4ccc(Cl)cc4)nc32)c1 | 0 | 0 | 0 | 0 | - | -
COc1ccccc1Cn1c(=S)[nH]c2cc(C(=O)N3CCN(c4ccccc4OC)CC3)ccc2c1=O | 0 | 0 | 0 | 0 | 0 | 0
Cc1noc2ncnc(N3CCN(c4cccc(Cl)c4)CC3)c12 | 0 | ? | 0 | 0 | 0 | 0
CCc1nn(CC(=O)NCCc2ccc(OC)cc2OC)c(=O)c2cc3c(OC)cccc3n12 | 0 | 0 | 0 | 0 | 0 | -
c1coc(CNc2ncnc3[nH]ncc23)c1 | ? | ? | 0 | 0 | 0 | 0
COc1ccc(OC2=NS(=O)(=O)c3ccccc32)cc1 | - | 0 | 0 | - | - | -
CCCS(=O)(=O)c1ncc(Cl)c(C(=O)Nc2sc3c(c2C(=O)NCC)CCCC3)n1 | ? | - | - | 0 | - | -
CNc1ccc(Br)cc(C(=O)/C=C/c2cccc(OC)c2)c1=O | 13µM | ? | 0 | 0 | 0 | 0
SMILES | TrxR1 inh | Nrf2 inh | A549 viability | TrxR1 substrate | mIDH1 inhibitor | Mito fusion yeast
CCC(C)(C)C1CCC2(CC1)NC(=O)N(CC(=O)N(C)CC(=O)Nc1ccccc1C(F)(F)F)C2=O (centres undefined) | 0 | 15µM | 0 | 0 | 0 | 0
Cn1cc(C(=O)c2ccc(Cl)cc2Cl)cc1C(=O)N/N=C(\N)COc1ccc(Cl)cc1 | 0 | 13µM | 0 | 0 | 0 | 0
O=S1(=O)CCO[C@H]2CCCC[C@@H]2N1Cc1ccccc1F | 0 | - | - | 0 | - | -
COc1cc(OC)c(NC(=O)c2ccc(-n3cnc4cccnc43)cc2)cc1Cl | 0 | ? | 0 | 0 | 0 | -
CCOc1ccc(CCNC(=O)c2cc3c(=O)[nH]c4ccc(C)cc4c3s2)cc1OCC | 0 | ? | 0 | 0 | 0 | -
CCN(CC)CCC(c1ccc(OC)cc1)c1c(OC)cc(OC)c2c(C)cc(=O)oc12 (centres undefined) | 0 | 0 | 12µM | 0 | - | -
Cc1ccc(-c2csc3nnc(SCC(=O)Nc4nsc(-c5ccccc5)n4)n23)cc1 | 0 | 20.6µM | 0[1.84 µM] | 0 | 0 | 0
CCn1c(C(=O)N2CCCC(C(=O)NCCCc3ccccc3)C2)cc2sccc21 (centres undefined) | 0 | 16.4µM | ? | 0 | 0 | ?
Cc1nn(-c2ccc(F)cc2)c(Cl)c1C(=O)OC(C)C(=O)N(C)C1CCCCC1 (centres undefined) | 0 | 18.4µM | 0 | 0 | 0 | 0
CC(C)Cn1c(N)c(C(=O)COC(=O)c2cc(-c3ccco3)nc3ccccc23)c(=O)n(C)c1=O | 2.8µM | ? | 0 | 0 | 0 | 0
CCCCC(=O)OC1=C(C(=O)c2ccccc2)N(CCC)S(=O)(=O)c2ccccc21 | 0 | ? | ? | 0 | - | -
C/C(=N\NC(=S)NCC(C)(C)C)c1cc(F)cc(F)c1O | 0[11.4 µM] | 23µM | ? | 0 | 0 | 0
COc1ccc(S(=O)(=O)Nc2cc(OC)cc3cccnc23)cc1 | - | ? | 0 | - | - | -
COc1cc(C(=O)N2CCN(Cc3ccc4c(c3)OCO4)CC2)cc(OC)c1OC | 0 | 0 | 0 | 0 | 0 | 0
O=C(/C=C/c1ccco1)NC(=S)Nc1ccc(N2CCCC2)cc1 | 50.1µM | 0 | 0 | 0 | 0 | 0
CCC(C)NC(=O)c1ccc2nc(-c3ccco3)c(-c3ccco3)nc2c1 (centres undefined) | 2.82µM | 0 | 0 | 0 | - | -
CCC1C/C(=C\c2cc(OC)c(OC)cc2OC)C(=O)/C(=C/c2cc(OC)c(OC)cc2OC)C1 (centres undefined) | 0 | 18.4µM | ? | 0 | 0 | 0
CCOC(=O)C=C(C(=O)OCC)C(=O)OCC | 3.5µM | 0 | 0 | 0 | 0 | 0
COc1cc(C(=O)N2CC(=O)Nc3ccc(C)cc3C2c2ccc(F)cc2)cc(OC)c1OC (centres undefined) | 0 | 0[9.27 µM] | 0 | 0 | 0 | -
Cc1cc(C)cc(NC(=O)CSc2nnc(-c3ccccc3)n2N)c1 | 0 | ? | 0 | 0 | 0 | 0.631µM
Cc1ccc(N(CC(O)COCc2ccco2)S(=O)(=O)c2ccc(C)cc2)cc1 (centres undefined) | 7.1µM | 0 | 0 | 0 | 0 | 0
Cc1ccc(C)c(N2CCN(C(=O)Nc3ccc4c(c3)N(C)C(=O)CS4)CC2)c1 | 0 | 16.4µM | 0 | 0 | 0 | 0
CCCN1C(=O)c2ccccc2NC1c1ccc(OC)c(COc2cccc(C)c2C)c1 (centres undefined) | 0 | 25.9µM | 0 | 0 | - | -
CC(C)(C)C(=O)N1CCN(c2ccnc3cc(Cl)ccc23)CC1 | 0 | 8.2µM | 0 | 0 | 0 | 0
COc1ccc(C2Nc3ccccc3C(=O)N2Cc2ccccc2)cc1COc1ccc([N+](=O)[O-])cc1 (centres undefined) | 0 | 0 | 0 | 0[0.0914 µM] | - | -
COc1cccc(-c2nc(C(N)=O)c3[nH]c(=O)n(-c4cccc(Cl)c4)c3n2)c1OC | 0 | 0 | 0 | 0 | 0 | 0
